Source: PubChem (several laboratories)
Rows were chosen to be rich in hits. Some 2.3% of all compounds tested hit in one or more screens of this group.
MCL1 BIM primary = inhibitors of MCL1 binding to BIM-BH3, primary screen, biochemical, fluorescence polarization; Induced myeloid leukemia cell differentiation protein Mcl-1 (Homo sapiens), Q07820; GST-MCL1 / FITC-Bim-BH3 fluorescence polarization; inhibition, % at 10.9 µM; actives 0.68% (n = 320,000);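 active means inhibition above the mean inhibition of all tested compounds plus 3 SD, set per campaign, cut at about 40% in these data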;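 further: 0% = DMSO wells and 100% = unlabeled Bim-BH3 peptide control; higher means more loss of mP so more displacement of Bim peptide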
BCLXL inh = inhibitors of human Bcl-xL, primary screen, biochemical, fluorescence polarization, HTS; inhibition, % at 10.9 µM; Bcl-2-like protein 1 (Homo sapiens), Q07817; AID 2129, 2009; GST-Bcl-xL / FITC-Bim BH3 peptide fluorescence polarization; actives 0.7% (n = 320,000);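 active means inhibition above the mean of all tested compounds plus 3 SD, cutoff set per campaign, cut at about 30% in these data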;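 further: 0% = DMSO wells and 100% = unlabeled Bim-BH3 peptide competitor; inhibitors lower millipolarization by displacing the labeled peptide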
GLD-1 TGE inh = GLD-1/TGE RNA complex disruptors, primary screen, biochemical, fluorescence polarization; inhibition, % at 5.96 µM; AID 2280, 2010; actives 0.44% (n = 320,000); purified GLD-1 + fluorescein TGE RNA;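 active means percent inhibition above a per-plate cutoff, the plate mean of test compounds plus 3 SD, cut at about 30% in these data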;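 further: 0% = DMSO wells with GLD-1 and probe and 100% = wells lacking GLD-1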
Target sequence (Q17339 whole entry, looked up): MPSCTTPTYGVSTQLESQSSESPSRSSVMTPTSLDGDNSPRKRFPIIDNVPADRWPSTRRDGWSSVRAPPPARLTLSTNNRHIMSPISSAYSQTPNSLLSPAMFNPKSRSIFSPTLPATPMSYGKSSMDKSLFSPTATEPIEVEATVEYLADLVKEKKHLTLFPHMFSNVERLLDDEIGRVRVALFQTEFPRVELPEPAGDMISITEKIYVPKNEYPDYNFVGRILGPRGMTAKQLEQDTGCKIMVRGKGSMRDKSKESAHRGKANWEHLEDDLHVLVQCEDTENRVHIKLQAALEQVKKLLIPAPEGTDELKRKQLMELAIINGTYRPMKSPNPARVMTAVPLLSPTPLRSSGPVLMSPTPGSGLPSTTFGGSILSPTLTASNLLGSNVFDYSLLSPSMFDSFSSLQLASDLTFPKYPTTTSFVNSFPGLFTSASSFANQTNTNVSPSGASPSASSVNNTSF
Mcl1-Noxa inh = Mcl-1/Noxa binding inhibitors, primary screen, biochemical, TR-FRET, 1536-well. Induced myeloid leukemia cell differentiation protein Mcl-1 (Homo sapiens), Q07820. TR-FRET Mcl-1/Noxa peptide binding, 2 h. inhibition, % at 21.7 µM. actives 1.5% (n = 220,000);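 active means compounds that cut the protein-peptide binding signal by more than 50% relative to plate controls in a single-dose test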;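 further: His-tagged Mcl-1 with rhodamine Noxa BH3 peptide and terbium anti-His antibody; 0% = Mcl-1 plus Noxa peptide wells and 100% = peptide-only wells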
Mcl1 Bid PPI = Mcl-1/Bid binding inhibitors, primary screen, biochemical, TR-FRET, 1536-well | TR-FRET Mcl-1/Bid-Dy647 peptide binding | inhibition, % at 21.7 µM | actives 0.97% (n = 220,000) | AID 1021, 2008;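 active means compounds that cut the binding signal by more than half at the single screening dose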;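 further: His-tagged Mcl-1 with europium anti-His antibody binding Bid BH3 peptide; 0% = Mcl-1 plus peptide wells and 100% = peptide-only wells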
Bim-Mcl-1 = inhibitors of Bim peptide binding to Mcl-1, primary screen, biochemical, bead-based flow cytometry, multiplex. Induced myeloid leukemia cell differentiation protein Mcl-1 (Homo sapiens), Q07820. Bim peptide-Mcl-1 binding. inhibition, % at 10 µM. actives 0.1% (n = 190,000); in the data active means inhibition above about 40%;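 further: 0% = no compound tracer wells and 100% = peptide blocker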
GLD1 RNA confirm = GLD-1/TGE RNA binding inhibitors, retest, confirmation, biochemical, fluorescence polarization, triplicate. inhibition, % at 5.96 µM. actives 10% (n = 550). GLD-1/FL-TGE RNA fluorescence polarization. shares compounds with GLD-1 TGE inh;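 active means average inhibition across triplicates above the hit cutoff set in the primary screen, cut at about 32% in these data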;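 further: 0% = GLD-1 with RNA probe and DMSO and 100% = wells lacking GLD-1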
* = called active by the depositor; x = not tested or not shown.

SMILES	MCL1 BIM primary	BCLXL inh	GLD-1 TGE inh	Mcl1-Noxa inh	Mcl1 Bid PPI	Bim-Mcl-1	GLD1 RNA confirm
COc1ccc(CNCCC(c2ccccc2)C2CCOC(C)(C)C2)cc1 (stereo not drawn)	0	3	49*	-3	-20	0	2
Oc1ccccc1-c1nc(NCCN2CCOCC2)c2ccccc2n1	0	1	3	29	-16	-3	x
Nc1c(C(=O)OCC(=O)Nc2ccccc2Br)[nH]c(=O)[nH]c1=O	x	x	39*	x	x	x	9
Nc1c(-c2cccc([N+](=O)[O-])c2)nc2ccccn12	14	6	32*	28	36	-3	43*
CC1CCC(C(C)C)C(OC(=O)C2=C3c4ccccc4S(=O)(=O)N3CC2)C1 (stereo not drawn)	5	2	49*	13	-9	1	0
Cc1ccc2c(c1)c1c3n2CCN(C(=O)CN2CCN(C)CC2)C3CCC1 (stereo not drawn)	-6	2	4	8	-39	1	x
Cc1onc(-c2ccccc2)c1C(=O)OCC(=O)NCc1ccc(F)cc1	28	30	31*	-7	1	1	-4
Cc1ccc(C)c(S(=O)(=O)N2CCN(C(=O)c3cccn3C)CC2)c1	4	1	1	x	x	x	x
Cc1nn(-c2ccccc2)c(NC(=O)c2cccs2)c(-c2ccccc2Cl)c1=O	7	5	-1	-1	24	x	x
CN1CCN(c2nc3ccccc3nc2C(C#N)S(=O)(=O)c2ccccc2)CC1 (stereo not drawn)	6	8	7	-4	-38	x	x
Cc1cc2cc(CNS(=O)(=O)c3ccccc3)ccc2n1C	47*	36*	54*	10	-28	6	11
Cc1ccc(S(=O)(=O)c2cc3ccc(O)cc3oc2=O)cc1C	21	28	32*	x	x	x	4
CCOC(=O)C1CCCN(CC(=O)Nc2nccs2)C1 (stereo not drawn)	7	8	6	x	x	x	x
CCOC(=O)[C@H]1[C@H]2COc3ccc(OC)cc3[C@@H]2N2C(=O)CN(Cc3ccc(Cl)cc3)C(=O)[C@@]12C	8	16	38*	x	x	x	13
COc1ccc(NC(=O)Cc2nnc(SCC(=O)c3ccccc3)n2C)cc1	-1	-5	0	x	x	x	x
CN1CC2=Cc3ccccc3OC23Oc2ccccc2C=C3C1	16	14	33*	12	-57	17	39*
CCOc1cccc(=O)c2c(C)n(C)c(C)c12	28	26	40*	28	-78	0	-4
O=C1NN(c2cccc(Br)c2)C(=O)/C1=C\c1ccc(O)cc1	1	8	7	x	x	x	x
COc1ccc(C(=O)N/N=C(\C)CC(=O)Nc2cccc(C(F)(F)F)c2)cc1	10	4	0	19	13	x	x
COc1cccc2c(=O)c(C(=O)O)c[nH]c12	6	6	8	-76	14	-2	x
O=C(N/N=C/c1ccccn1)c1ccc(NC(=O)c2cccc([N+](=O)[O-])c2)cc1	1	1	-3	17	-21	0	x
CC(=O)Nc1ccc2nc3ccccc3nc2c1	50*	59*	48*	-1	-35	x	34*
COc1cc(OC)cc(C(=O)NCc2ccc3c(c2)cc(C)n3C)c1	35	30*	52*	20	-47	-2	7
COc1ccc2nc(N3CCCCC3)c(C#N)cc2c1	27	32*	46*	-7	18	-2	65*
O=C(CNC(=O)c1ccncc1)N/N=C/c1ccccn1	17	5	5	11	-10	-3	x
SMILES	MCL1 BIM primary	BCLXL inh	GLD-1 TGE inh	Mcl1-Noxa inh	Mcl1 Bid PPI	Bim-Mcl-1	GLD1 RNA confirm
CCC1CCc2sc(C(=O)NCC(c3ccc(OC)cc3)N3CCCC3)cc2C1 (stereo not drawn)	6	6	49*	x	x	x	-5
Cc1cc2c(c(=O)o1)C(c1ccc([N+](=O)[O-])o1)C(C#N)=C(N)O2 (stereo not drawn)	47*	46*	36*	2	-26	x	-6
Cc1ccc(NC2CCCN(C(=O)c3cn(C)c4ccccc34)C2)cc1C (stereo not drawn)	2	8	1	x	x	x	x
CCOC(=O)c1cc2c(ccn2C)n1CC(=O)N(Cc1ccccc1)c1ccccc1	2	6	36*	16	-62	-3	56*
Cc1cccc(S(=O)(=O)C(C#N)c2nc3ccccc3nc2N2CCOCC2)c1 (stereo not drawn)	27	32*	41*	25	24	-3	-2
CCCCC[C@@H]1C=C(C(=O)O)[C@H](c2ccc(OC)c(OC)c2)N1S(=O)(=O)c1ccc(C)cc1	x	x	4	x	x	x	x
CCCC1Oc2ccccc2C(=O)N(CC(=O)c2ccc3c(c2)OCCO3)C1=O (stereo not drawn)	-6	2	3	x	x	x	x
COc1ccccc1C(CNC(=O)C1CC(=O)N(Cc2ccccc2)C1)N1CCCC1 (stereo not drawn)	1	2	-1	x	x	x	x
CCn1c(COc2ccccc2)nnc1SCC(=O)CC(=O)Nc1ccccc1OC	-5	0	35*	-16	-49	-3	-6
COCCNC(=O)CCc1nnc2ccc(N3CCC(C)CC3)nn12	2	5	-7	x	x	x	x
CC(C)N1CC2=C(OC(N)=C(C#N)C2c2cccnc2)/C(=C/c2cccnc2)C1 (stereo not drawn)	37	45*	39*	-9	-59	2	5
COc1ccc(C(CNC(=O)Nc2ccc(Cl)cc2)N2CCN(C)CC2)cc1 (stereo not drawn)	0	1	6	x	x	x	x
COCC(=O)NCc1ccc2c(c1)cc(C)n2C	33	30	36*	2	-9	-2	14
O=C(O)CCC(=O)Nc1cc(C(F)(F)F)cc(C(F)(F)F)c1	1	2	2	18	-5	x	x
COC(=O)c1cc2c(-c3ccccc3)cc3ccccn3c-2c1C(=O)OC	48*	36*	31*	-10	-62	0	12
CCOC(=O)c1cc2c(ccn2C)n1CC(=O)N(Cc1ccccc1)c1ccc(F)cc1	13	9	37*	8	-75	-4	47*
CCOC(=O)C1(Cc2ccccc2)CCCN(C(=O)c2ccc(-n3ccnc3)cc2)C1 (stereo not drawn)	-1	2	7	x	x	x	x
